From ChEMBL document CHEMBL3988442, “University of Dundee, Small-Polar-MMV Screening Library” (2021)
Hit rate of the full screen: of about 48,000 compounds, about 13,000 (27%) showed an effect of 50% or more. The list shows a part of the results.

Tested on: Wolbachia pipientis
Experiment: Anti-Wolbachia Cell-Based Screen
Assay type: functional
Set-up: scale not given: in the data most compounds retested in dose-response had high values
Details: 5 µM

Row | Compound | Percent Effect
1 | CCc1nnsc1C(=O)N1CCOC(c2nc(C(C)C)n[nH]2)C1 (centres undefined) | 112.8%
2 | CCc1nc(CNc2ccc(-c3nc(C4CC4)no3)cn2)no1 | -0.6483%
3 | O=C(O)C(F)(F)F.O=C(O)C(F)(F)F.O=C(c1ccco1)N1CC[C@@H](N2CCOCC2)[C@@H]1Cc1ccncc1 | 0.4302%
4 | Cc1occc1C(=O)N1CCC2(CCCN(CC3CCC3)C2=O)C1 (centres undefined) | -0.1295%
5 | COc1ccc(CN2C[C@@H]3COC[C@]3(CN(C)C)C2)cc1.O=C(O)C(F)(F)F.O=C(O)C(F)(F)F | 3.897%
6 | c1ccc(CNC2CCc3ncnn3C2)nc1 (centres undefined) | -4.327%
7 | Cc1ncsc1CCN(C)Cc1cc2n(n1)CCN(Cc1ncc[nH]1)C2 | 0.3121%
8 | COc1ccc(C(=O)Nc2cc(CC(C)C)nn2C)cc1 | 109.3%
9 | O=C(NCc1cn2cccnc2n1)C1CC(=O)N(Cc2ccccn2)C1 (centres undefined) | -14.07%
10 | COC(=O)CCCN(C)C(=O)c1cc(F)cc2[nH]cnc12 | -15.15%
11 | CC(C)N(C)S(=O)(=O)NCc1cccnc1N(C)C | 34.56%
12 | CN(C)C1CCCN(C(=O)c2ccc3sc4c(c3c2)CCNC4=O)CC1 (centres undefined) | -3.9%
13 | CC1CCN(CCNC(=O)Nc2ccc(F)cc2Cl)CC1 | 1.976%
14 | CCCOC1CCCN(C(=O)c2ccnnc2)C1 (centres undefined) | 0.837%
15 | Cc1n[nH]c(C2CN(C(=O)CCc3ccsc3)CCO2)n1 (centres undefined) | -9.569%
16 | CCCS(=O)(=O)N1CCOCC2(CCN(c3ccccn3)C2)C1.O=C(O)C(F)(F)F (centres undefined) | -9.194%
17 | O=S(=O)(NCCn1ccc(-c2cccs2)n1)C1CC1 | 1.599%
18 | CN1CC(C(=O)NCc2cccnc2OCC(F)(F)F)CC1=O (centres undefined) | 1.673%
19 | Cc1ncc2c(n1)CN(Cc1cccc3c1OCCO3)CC2 | -20.45%
20 | Cc1cc(-c2ccccc2)nc(C2CCCN2S(C)(=O)=O)n1 (centres undefined) | 91.07%
21 | CN1CC(=O)N(C2CCNCC2)Cc2c(NC3CCC3)ncnc21 | 106.1%
22 | Cc1nn(C)c(C)c1C1COCCN1C(=O)c1cnc(N)c(Cl)c1 (centres undefined) | 1.304%
23 | Cc1cc(N(C)CCN(C)C2CCCC2)n2nc(C)cc2n1 | 9.952%
24 | CC(C)N(C)S(=O)(=O)N(Cc1cccs1)CC1CCCO1 (centres undefined) | 1.212%
25 | O=C(NCCn1ccnc1-c1cc2n(n1)CCCNC2)c1ccncc1 | -0.5813%

Row | Compound | Percent Effect
26 | CCCc1nnc(NC2CCN(C3CCCC3)CC2)o1 | -6.832%
27 | Cc1noc([C@]23COC[C@H]2CN(C(=O)C2CCOCC2)C3)n1 | -8.72%
28 | CCN(CC1COc2ccccc2O1)C(=O)C1=NN(C)C(=O)CC1 (centres undefined) | 17.44%
29 | Cc1cc(-c2ccc(C(C)N3CCOCC3)cc2)cnc1N (centres undefined) | 25.58%
30 | COCCN(C)C(=O)Nc1cc2c(cc1SC)OCCO2 | -4.661%
31 | Cc1cccc(S(=O)(=O)N2C[C@H]3C[C@H](C(=O)NCC(C)C)[C@@H](C2)O3)c1 | -2.145%
32 | CN(C)C[C@@H]1[C@H]2CN(C(=O)c3cc(=O)[nH]c4ccc(F)cc34)C[C@@H]12 | -6.499%
33 | O=C(CCN1CCCCC1c1cc2ccccc2[nH]1)N1CCOCC1 (centres undefined) | -12.84%
34 | CS(=O)(=O)N1CCC2(CC1)COC(COc1cccnc1)C2.O=C(O)C(F)(F)F (centres undefined) | -9.864%
35 | Fc1cccc(-n2nc(C3CC3)nc2CCn2cnnn2)c1 | -8.194%
36 | C=C(C)CN(CC)C(=O)c1cc(F)ccc1N1CCN(C)CC1 | 106.7%
37 | CCn1cnnc1CNC(=O)C1CCCN(Cc2cccc(F)c2)C1 (centres undefined) | 3.888%
38 | CCN1CC(C(=O)N2CC(Oc3ccccc3Cl)C2)CCC1=O (centres undefined) | -27.16%
39 | Cc1ccc(OCC(C)NS(=O)(=O)Cc2ccon2)cc1 (centres undefined) | 103.4%
40 | CCNC(=O)c1ccc2ccc(N(CC)CC)n2c1 | 1.029%
41 | Cc1cccc(C(=O)N2C[C@@H](OCc3cccnc3)[C@H]3OCCC[C@@H]32)n1.O=C(O)C(F)(F)F.O=C(O)C(F)(F)F | 19.74%
42 | CC(=O)N1CCN(CCNS(=O)(=O)c2ccc(F)c(F)c2)CC1 | 114.9%
43 | CCn1ccc(NC(=O)c2cc(C)on2)n1 | 120%
44 | N#CCCN1CC(O)CN(C(=O)c2cccc(C(F)(F)F)c2)CC1=O (centres undefined) | 98.63%
45 | O=C(c1ccc(N2CCCCCC2)nn1)N1CCc2ccccc21 | 130.8%
46 | OCCNc1nccc(-c2c[nH]nc2-c2cccnc2)n1 | 121.3%
47 | O=C(NCc1cc(N2CCOCC2)ncn1)c1cccc(CO)n1 | -9.818%
48 | O=C(CC1CC1)N1CCCn2c(nnc2Cn2cccc2)C1 | -9.469%
49 | O=C(c1cccc(S(=O)(=O)NCCc2cscn2)c1)N1CCOCC1 | -14.28%
50 | COCC(=O)N1CCN(C(=O)CCc2ccsc2)CC1 | -13.91%

Row | Compound | Percent Effect
51 | O=C(NCCn1cccc1)C(c1ccccc1)N1CCCC1 (centres undefined) | 123.6%
52 | Cc1ncc(CN2CC[C@@](C)(O)[C@H](Oc3cccc(F)c3)C2)cn1 | 104.1%
53 | Cc1ncccc1CNC(CCO)C1CCCCC1 (centres undefined) | 3.816%
54 | CN(C)C(CNS(=O)(=O)c1cc(F)ccc1F)c1cccn1C (centres undefined) | 10.84%
55 | COc1ccc(CNC2(Cc3cc(CC(C)C)on3)COC2)cc1 | 1.284%
56 | CCCNc1ncc(C2CC(=O)NCc3nc4ccccn4c32)cn1 (centres undefined) | 19.88%
57 | Cc1nc(C(=O)NCc2ccc(N3CCNC(=O)C3)c(F)c2)cs1 | -8.487%
58 | COc1c(C2CCCN2C(=O)c2cc(Cl)c[nH]2)c(C)nn1C (centres undefined) | 7.72%
59 | CN1CCCc2sc(C(=O)NC3CC3)nc21 | -6.027%
60 | Cc1cc(C(=O)N(CC(=O)O)CC(C)C)ccc1F | 96.02%
61 | Cc1cc(C(=O)NS(=O)(=O)Cc2ccon2)c(C)n1C(C)C | 19.94%
62 | Cc1oc(-c2ccccc2)nc1C(=O)NC1=NCCS1 | -10.94%
63 | O=C(Cc1ccccc1Cl)NCC1CCN(Cc2ccsc2)CC1 | 104.9%
64 | Cc1cc(NC(=O)Cc2ccccc2O)c[nH]c1=O | 7.885%
65 | COC(C(=O)N1CCN(Cc2noc(C)n2)CC1)c1ccccc1 (centres undefined) | -8.523%
66 | CN(Cc1ccccn1)C(=O)CC1CCOc2ccccc21 (centres undefined) | -4.334%
67 | CNC(=O)CS(=O)(=O)Cc1coc(-c2ccc(OC)cc2)n1 | -17.74%
68 | CN(C)CCC1CCCCN1Cc1cnn(C)c1C1CC1 (centres undefined) | -0.7786%
69 | CC(=O)N1CCCC1c1cccc(Oc2ccccc2F)n1 (centres undefined) | 150.9%
70 | CC(=O)NCc1nnc2n1CCN(Cc1cccs1)C2.O=C(O)C(F)(F)F | -7.249%
71 | CC(C)C[C@H](N)COc1cccc(F)c1Oc1ccc(Cl)cc1 | 75.53%
72 | CNc1ncc(-c2ccc(NC(=O)[C@@H]3CCCCN3)cc2)cn1 | 112.9%
73 | CC[C@@H](c1ccccc1)n1c(C2CC2)n[nH]c1=O | 115.6%
74 | CCN1CC2(CC1=O)CN(Cc1cnn(C)c1)CCN(C(=O)C(C)C)C2.O=C(O)C(F)(F)F (centres undefined) | -2.77%
75 | CC(C)C(c1cccnc1)N(C)C(=O)Cc1ccc(O)cc1 (centres undefined) | -17.69%

Row | Compound | Percent Effect
76 | Cc1nnc(CN(C)CC2(O)CCCN(CCC3CCCCC3)C2=O)o1 (centres undefined) | -32.48%
77 | CCOCC(=O)NCC(Cc1cccc(F)c1)n1cccc1 (centres undefined) | 6.887%
78 | Cn1cnc(S(=O)(=O)NCCN2CCCCCC2)c1Cl | 104.3%
79 | CCC(CC)NC(=O)NCc1ccnc(-n2ccnc2C)c1 | -7.702%
80 | COCC(=O)N(Cc1cccc(C)c1)Cc1ccccc1OC | -10.99%
81 | Cn1nccc1C(=O)NCCN1CCC(O)(c2ccc(F)cc2)CC1 | 137.8%
82 | OCCN1CCC(CNCc2ccc(Br)cc2)CC1 | -27.23%
83 | CCOc1cc(C(=O)N2CCCC(n3cncn3)C2)ccc1C (centres undefined) | 31.02%
84 | COc1cccn(CC(=O)N(C)CCCOc2c(C)cccc2C)c1=O | -81.04%
85 | O=C(O)C(F)(F)F.O=S(=O)(C1CC1)N1CCc2onc(COc3ccccn3)c2C1 | -9.105%
86 | Cc1ccsc1CN1CCCC(CNC(=O)c2ccc(N)nc2)C1 (centres undefined) | 1.774%
87 | CCCN1CCC(Cc2noc(-c3cccnc3OC)n2)CC1 | 111%
88 | CC(=O)N1CC[C@H]2C(=O)N(c3ccsc3)CCO[C@H]2C1 | -22.82%
89 | Cc1ccc(NCCCNC(=O)C2CCCN(Cc3ccco3)C2)nc1 (centres undefined) | -3.633%
90 | Cc1cc(Nc2cnccn2)cc(C2CCCN2)n1 (centres undefined) | 103.5%
91 | CCc1nccn1C1CCCN(C(=O)c2cccc3c2OCO3)C1 (centres undefined) | 115.7%
92 | CCOCC(=O)N1CCCn2c(CN3CCCCC3)nnc2C1 | 101.4%
93 | COc1ccc(C2CCCN2c2cnccn2)c(OC)c1 (centres undefined) | 8.264%
94 | Cc1csc2c(=O)n(C(C)Cc3cccnc3)cnc12 (centres undefined) | 4.44%
95 | Cc1nc(O)c2nnn(C[C@H]3CCCN3C(=O)C3CCCC3)c2n1 | 86.1%
96 | O=C1Nc2ccccc2CNC12CCN(CC1CCNC1)CC2 (centres undefined) | 113.7%
97 | N#Cc1cc(F)c(NCc2ccc(F)cc2)c(F)c1 | 53.8%
98 | CS(=O)(=O)N1CCCCC12CCN(c1nncs1)CC2 | -20.36%
99 | CC(C)Cn1ncc2cc(C(=O)N(C)Cc3cccc(O)c3)cnc21 | -1.61%
